Screens from PubChem.
SKN-1 block = C. elegans SKN-1 inhibition; C. elegans VP596 Pgst-4::GFP/RFP ratio, acrylamide-induced, 24 h; inhibition, % at 21.8 µM; 360,000 tested, 0.49% active; AID 624304;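 active = interference check ratio from 0.5 to 1.5 plus GFP to RFP signal ratio inhibition reaching or exceeding a fixed threshold, cut at about 30% in these data, passing the limit was not always enough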
Efflux pump inh = blocks antifungal efflux pumps in multiplex yeast assay; S. cerevisiae Candida pump triplex, Nile Red efflux; inhibition, % at 10 µM; 330,000 tested, 0.44% active; AID 485275;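 active = plate passing quality check with inhibition over a set limit, or well fluorescence over plate mean plus 4 SD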;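 also: Nile Red retained in pooled yeast measured as flow cytometry median fluorescence; 0% = buffer negative control and 100% = Enniatin B positive control; higher means more Nile Red kept so more efflux inhibition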
SUMO Mot1 rescue = blocks SUMOylation pathway, rescuing yeast Mot1-301 growth. AID 2716. growth rescue, % at 18.8 µM. 320,000 tested, 1% active. S. cerevisiae Mot1-301 growth rescue, ATP luminescence, 38.5C; percent above DMSO median, 100 means doubled;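 active = every valid replicate shows activation above 250% relative to neutral control wells; inactive = the rest, any valid replicate at or below 250%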;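 also: OY570 slx delta 5 strain wells were the positive control but not used for scaling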
sPLA2-III inh = Inhibits HGIII-sPLA2 liposome hydrolysis, primary screen | QFRET BODIPY PC-A2 liposome hydrolysis, fluorescence | 370,000 tested, 0.56% active | inhibition, % at 12.2 µM | Q9NZ20;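 active = inhibition above mean plus 3 SD of compounds lying within the high and low control bounds, cut at about 19% in these data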;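 also: 0% = median of test compound wells and 100% = no enzyme DMSO wells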
Target sequence (Q9NZ20 whole entry, looked up): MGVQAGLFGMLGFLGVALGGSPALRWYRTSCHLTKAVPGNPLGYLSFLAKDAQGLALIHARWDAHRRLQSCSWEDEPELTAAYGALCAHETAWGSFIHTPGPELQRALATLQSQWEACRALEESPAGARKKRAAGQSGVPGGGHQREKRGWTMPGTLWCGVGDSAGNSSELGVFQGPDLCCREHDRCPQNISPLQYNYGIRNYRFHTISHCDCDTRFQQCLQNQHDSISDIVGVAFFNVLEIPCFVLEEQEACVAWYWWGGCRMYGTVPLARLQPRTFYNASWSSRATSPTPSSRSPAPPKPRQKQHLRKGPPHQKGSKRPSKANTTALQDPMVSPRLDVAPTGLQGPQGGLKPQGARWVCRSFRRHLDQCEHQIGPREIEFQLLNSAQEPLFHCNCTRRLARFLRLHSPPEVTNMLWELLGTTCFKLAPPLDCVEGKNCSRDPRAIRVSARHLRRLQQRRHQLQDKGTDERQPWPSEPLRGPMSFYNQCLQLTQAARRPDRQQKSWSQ
Cmpd fluor yeast = counter-screen for efflux pump inhibitors: compound fluorescence. shares compounds with Efflux pump inh. S. cerevisiae AD/pABC3, flow cytometry. fluorescence ratio to DMSO, % at 10 µM. 1,700 tested, 4% active;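 active = fluorescence ratio to DMSO above its plate's cutoff, the plate mean ratio plus 5 SD, cut at about 210% in these data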;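 also: unstained yeast with no Nile Red so the signal is compound autofluorescence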
CaMdr1 efflux inh = blocks the Candida albicans Mdr1 efflux pump in yeast; AID 588518; inhibition, % at 10 µM; 1,700 tested, 1% active; S. cerevisiae AD/CaMDR1, Nile Red efflux, flow cytometry; shares compounds with Efflux pump inh; in the data active = inhibition above about 26%;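 also: 0% = DMSO vehicle and 100% = reference inhibitor; higher means more Nile Red retained so more efflux inhibition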
CaCdr2 efflux inh = inhibitors of Candida albicans Cdr2 efflux pump; shares compounds with Efflux pump inh; S. cerevisiae AD/CaCDR2, Nile Red retention, flow cytometry; Nile Red retention ratio vs DMSO, % at 10 µM; 1,700 tested, 4% active; AID 588520; in the data active = Nile Red retention ratio vs DMSO above about 190%;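 also: higher ratio means more blocking of Cdr2 efflux of the dye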
Cdr1 pump inh = inhibitors of Candida albicans Cdr1 efflux pump; shares compounds with Efflux pump inh; S. cerevisiae AD/CaCDR1, Nile Red efflux, flow cytometry; AID 588522; 1,700 tested, 1% active; inhibition, % at 10 µM;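 active = inhibition above the screen-wide mean plus twice its standard deviation, cut at about 32% in these data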
Starred values were filed as active, the others as inactive. Only some compounds are listed: those with a hit (about 2.2% of all), similar ones and a draw of the others.

How did CCOC(=O)N1CCN(C(=S)NC(=O)c2ccc(F)c(F)c2)CC1 do in these assays?
SKN-1 block: 7.6; Efflux pump inh: 1.6*; SUMO Mot1 rescue: 3.1; sPLA2-III inh: 11.4; Cmpd fluor yeast: 95.3; CaMdr1 efflux inh: -0.1; CaCdr2 efflux inh: 103.6; Cdr1 pump inh: 0.1

What do the screens show for `Cc1ccc(-n2nc3c(=O)n(CC(=O)NCCc4cccs4)nc(C)c3c2C)cc1`?
SKN-1 block: 2.0; Efflux pump inh: -0.1; SUMO Mot1 rescue: 1.4; sPLA2-III inh: -5.7; Cmpd fluor yeast: 97.6; CaMdr1 efflux inh: -0.1; CaCdr2 efflux inh: 98.5; Cdr1 pump inh: 0.0

How did Cc1ccccc1S(=O)(=O)Nc1nc2ccccc2nc1N1CCc2ccccc2C1 do in these assays?
SKN-1 block: 10.3; Efflux pump inh: 7.5*; SUMO Mot1 rescue: 522.7; sPLA2-III inh: -24.3; Cmpd fluor yeast: 93.5; CaMdr1 efflux inh: -0.2; CaCdr2 efflux inh: 100.7; Cdr1 pump inh: -0.1

What do the screens show for `COC(=O)[C@H](CCSC)NC(=O)NCc1cccs1`?
SKN-1 block: 0.7; Efflux pump inh: 6.7*; SUMO Mot1 rescue: 13.2; sPLA2-III inh: 3.5; Cmpd fluor yeast: 110.0; CaMdr1 efflux inh: -0.1; CaCdr2 efflux inh: 101.7; Cdr1 pump inh: 0.0

How did Cn1c(=O)n(C)c2cc(S(=O)(=O)Nc3ccccc3O)ccc21 do in these assays?
SKN-1 block: 5.0; Efflux pump inh: 0.0; SUMO Mot1 rescue: -0.5; sPLA2-III inh: 13.7

What do the screens show for `CC1CN(C(=O)COC(=O)c2ccc(O)cc2)CC(C)O1` (configuration not stated)?
SKN-1 block: -14.6; Efflux pump inh: 0.0; SUMO Mot1 rescue: 4.4; sPLA2-III inh: -2.2

What do the screens show for `O=C1N/C(=C\c2ccccc2)c2ccccc21`?
SKN-1 block: 14.6; Efflux pump inh: -0.1; SUMO Mot1 rescue: 34.9; sPLA2-III inh: 0.5

Results for O=C(COC(=O)c1cc(Cl)cc(Cl)c1)NCCN1C(=O)CSC1=O ?
SKN-1 block: 2.4; Efflux pump inh: -0.1; SUMO Mot1 rescue: 31.6; sPLA2-III inh: -19.9; Cmpd fluor yeast: 104.7; CaMdr1 efflux inh: -0.2; CaCdr2 efflux inh: 99.6; Cdr1 pump inh: 0.0

Results for COC(=O)[C@H](CC(C)C)N(CCCc1cn(Cc2ccc(C)cc2)nn1)S(=O)(=O)c1ccccc1Br ?
sPLA2-III inh: -24.3

How did O=C(Nc1cccc(Cl)c1)O/N=C\c1ccncc1 do in these assays?
SKN-1 block: 10.4; Efflux pump inh: -0.4; SUMO Mot1 rescue: -7.5; sPLA2-III inh: 3.7

How did C=CCn1c(=O)[nH]c2nc3cc(N=CN(C)C)c(C)cc3nc2c1=O do in these assays?
SKN-1 block: 43.5; Efflux pump inh: 1.7*; SUMO Mot1 rescue: -5.1; sPLA2-III inh: -37.7; Cmpd fluor yeast: 147.4; CaMdr1 efflux inh: -0.2; CaCdr2 efflux inh: 86.9; Cdr1 pump inh: -0.1

Results for CCCN1C(=O)/C(=C/c2c(NCCCOC(C)C)nc3c(C)cccn3c2=O)SC1=S ?
SKN-1 block: 15.3; Efflux pump inh: 0.4; SUMO Mot1 rescue: 84.3

How did C/C(=N\NC(=O)CC1(C)OCCO1)c1cccs1 do in these assays?
SKN-1 block: 0.9; Efflux pump inh: 6.5*; SUMO Mot1 rescue: 23.0; sPLA2-III inh: -3.2; Cmpd fluor yeast: 99.8; CaMdr1 efflux inh: 0.0; CaCdr2 efflux inh: 99.7; Cdr1 pump inh: -0.1

How did O=C(CC[C@H]1O[C@@H](n2ccc(=O)[nH]c2=O)[C@H](O)[C@@H]1O)N[C@H](Cc1ccccc1)C(=O)NCc1ccccc1 do in these assays?
SKN-1 block: -0.9; sPLA2-III inh: 12.8

What do the screens show for `O=C(CCSc1nc(-c2ccco2)cc(C(F)(F)F)n1)N1CCN(c2ccccc2)CC1`?
SKN-1 block: 20.5; Efflux pump inh: 0.5*; SUMO Mot1 rescue: -8.9; sPLA2-III inh: -1.3; Cmpd fluor yeast: 105.0; CaMdr1 efflux inh: -0.2; CaCdr2 efflux inh: 105.7; Cdr1 pump inh: 0.1

What do the screens show for `CCC(C(=O)Nc1cc(F)ccc1F)n1nc(C)c2c(C)n(-c3ccc(C)cc3)nc2c1=O` (configuration not stated)?
SKN-1 block: -2.9; Efflux pump inh: 5.0*; SUMO Mot1 rescue: -11.9; sPLA2-III inh: -10.5; Cmpd fluor yeast: 83.2; CaMdr1 efflux inh: -0.1; CaCdr2 efflux inh: 98.1; Cdr1 pump inh: 0.0

Results for CC1(NC(=O)c2ccc(C#Cc3cccc(F)c3)cn2)COC1 ?
sPLA2-III inh: -4.1

Results for CCOc1cccc(CNCCSc2nnnn2C)c1 ?
SKN-1 block: -2.6; Efflux pump inh: 0.1; SUMO Mot1 rescue: -10.4; sPLA2-III inh: 3.2

Results for CC1=NNC(=O)C1Cc1ccccc1C (configuration not stated) ?
SKN-1 block: -1.2; Efflux pump inh: -0.1; SUMO Mot1 rescue: 6.9; sPLA2-III inh: 1.2

Results for CC(=O)c1ccc(NC(=O)c2ccc(NC(=O)c3ccco3)cc2)cc1 ?
SKN-1 block: -14.3; Efflux pump inh: 6.2*; SUMO Mot1 rescue: 73.5; Cmpd fluor yeast: 92.1; CaMdr1 efflux inh: 0.3; CaCdr2 efflux inh: 106.3; Cdr1 pump inh: 0.1

Results for CN(C)N1C(N)=C(C#N)C(c2cccc(Cl)c2)C2=C1CCCC2=O (configuration not stated) ?
SKN-1 block: 14.3; Efflux pump inh: -0.3; SUMO Mot1 rescue: -11.3; sPLA2-III inh: -9.5

How did C=CCn1cc(/C=C/c2cc[n+](C)cc2)c2ccccc21 do in these assays?
SKN-1 block: -43.9; Efflux pump inh: 1.1; SUMO Mot1 rescue: -22.4; sPLA2-III inh: -32.1; Cmpd fluor yeast: 289.3*; CaMdr1 efflux inh: -0.1; CaCdr2 efflux inh: 114.1; Cdr1 pump inh: 0.0

Results for CCC1Nc2ncnc(N3CCN(c4ccccn4)CC3)c2N(Cc2ccc(Br)cc2)C1=O (configuration not stated) ?
SKN-1 block: -8.0; Efflux pump inh: 0.1; SUMO Mot1 rescue: -19.6; sPLA2-III inh: -5.0; Cmpd fluor yeast: 112.2; CaMdr1 efflux inh: 0.3; CaCdr2 efflux inh: 120.8; Cdr1 pump inh: 0.1

What do the screens show for `CCOC(=O)CN1C(=O)N[C@@H](c2ccccc2)[C@H](C(C)=O)[C@H]1C`?
SKN-1 block: 0.9; Efflux pump inh: 0.1; SUMO Mot1 rescue: -8.8; sPLA2-III inh: 0.4

Results for O=C(Nc1ccccc1C(F)(F)F)N1CCC(n2c(=O)[nH]c3ccccc32)CC1 ?
SKN-1 block: -7.2; Efflux pump inh: 0.2; SUMO Mot1 rescue: 6.3; sPLA2-III inh: -3.1
